# Only a selection was taken, and hits are over-represented in it overall.
# LmPK inhibitor: inhibitors of Leishmania mexicana pyruvate kinase; Q27686; purified LmPK, Kinase-Glo ATP luminescence, 1 h; Potency, µM (highest dose often 57.5 µM), most hits filed as inhibitors; 290,000 compounds, 0.37% hits; AID 1721
#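 In 50 mM imidazole pH 7.2 with 7 mM MgCl2, LmPK (0.1 nM) turned over PEP (0.5 mM) and ADP (0.1 mM) for 1 h at room temperature. Luciferase read-out of ATP.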
# TbPYK inhibitor: blocks Trypanosoma brucei pyruvate kinase; Q57TT1; TbPYK enzyme, Kinase-Glo Plus ATP luminescence, 45 min; Potency, µM (series often up to 76.8 µM), hits mostly inhibitors; 410,000 compounds, 0.12% hits; AID 624173; also: nearly all actives have a fitted effect of over 50% in size
#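 Quantitative HTS: titrated library compounds versus trypanosomal pyruvate kinase in TEA buffer (pH 7.2) containing KCl, MgCl2, BSA and Tween-20. Reactions were initiated with ADP, 130 uM final. Kinase-Glo Plus luminescence was read after 45 min at RT.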
# RE007 growth inh: less growth of the S. pombe RE007 Vpr strain | Potency, µM (doses to about 92.2 µM), usual class: inhibitors | S. pombe RE007 Vpr strain, BacTiter-Glo ATP luminescence, 24 h | AID 651644 | 360,000 compounds, 0.21% hits; active = well fitted falling curve with a large enough effect; inconclusive = small, poorly fitted or top-dose-only effect; inactive = no such curve, though single readings can be large or run the other way; also: nearly all actives have a fitted effect of over 50% in size
#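 Fission yeast strain RE007, carrying one chromosomally integrated HIV-1 vpr copy, was seeded at OD 0.01 in PMG+AL medium with 23 nL pinned compound. After 24 h at 30 °C and 99% humidity, viability was read by BacTiter-Glo luminescence.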
# Shiga toxin inh: inhibitors of Shiga toxin in Vero cells; inhibition, % at 38.7 µM; 290,000 compounds, 9.2% hits; Vero cells, Shiga toxin protein synthesis inhibition reporter; in the data active = inhibition mostly above about 28%, no sharp cut-off; inactive = mostly below about 43%
# CHX counter: counter-screen for Shiga toxin inhibitors: cycloheximide protein synthesis inhibition | cell reporter, cycloheximide protein synthesis inhibition counterscreen | max response, % | 300,000 compounds, 12% hits | AID 2314; in the data active = max response mostly above about 13%, no sharp cut-off; inactive = mostly below about 14%; also: read at 38.3 µM for the half of the compounds with a filed dose
# FBPA Giardia inh: inhibitors of Giardia lamblia fructose-1,6-bisphosphate aldolase; A8B2U2; purified Giardia FBPA; Potency, µM (top dose mostly 59.6 µM), actives largely listed as inhibitors; 290,000 compounds, 0.71% hits; also: nearly all actives have a fitted effect of over 55% in size
# Target sequence (A8B2U2 whole entry, looked up): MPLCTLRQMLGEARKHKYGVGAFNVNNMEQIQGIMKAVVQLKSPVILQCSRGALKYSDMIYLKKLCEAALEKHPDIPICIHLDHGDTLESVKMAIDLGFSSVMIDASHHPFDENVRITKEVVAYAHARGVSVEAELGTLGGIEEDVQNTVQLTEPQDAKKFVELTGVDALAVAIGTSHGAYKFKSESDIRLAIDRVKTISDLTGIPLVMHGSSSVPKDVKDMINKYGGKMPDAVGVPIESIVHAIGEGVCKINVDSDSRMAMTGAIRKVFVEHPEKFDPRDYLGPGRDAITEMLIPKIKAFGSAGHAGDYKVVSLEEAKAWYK
#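 Giardia FBPA (40 nM reagent) was preincubated 10 min at RT with compound (up to 57.5 uM final), then substrate plus GAPDH/TPI/NAD/arsenate coupling system with diaphorase/resazurin was added; resorufin fluorescence (525/598 nm) was read after 20 min.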
# Hits are given with their value; i = inactive; ? = inconclusive; nt = no result given; [ ] = remark or other dose. Unless noted, calls follow the shape of the dose curve; as a rule, active = well fitted curve in the direction sought with a large enough effect; inconclusive = small, poorly fitted or top-dose-only effect, or another doubt; inactive = no such curve, though single readings can be large; an effect the other way counts as inactive or inconclusive.
SMILES,LmPK inhibitor,TbPYK inhibitor,RE007 growth inh,Shiga toxin inh,CHX counter,FBPA Giardia inh
CCCCCCCN(CC)CCCC(O)c1ccc(NS(C)(=O)=O)cc1 (stereo not given),nt,i,nt,nt,nt,nt
COc1cccc(NC(=S)N/N=C2\CC3CCC2(C)C3(C)C)c1 (stereo not given),i,i,i,78,41,i
CC(C)c1ccc(NC(=O)COc2ccccc2)cc1,i,i,i,62.3,48.6,i
C/C(=N\NS(=O)(=O)c1ccc(C(C)(C)C)cc1)c1ccccc1,i,i,i,i,i,i
CCOc1nc(-c2ccc(OC)cc2)ccc1-c1noc(C)n1,i,i,i,i,i,i
O=C(CSc1ccc(Cl)cc1)N1CCN(c2ccc(Cl)cc2[N+](=O)[O-])CC1,i,i,i,i,i,nt
O=C1CC(c2ccccc2)CC(O)=C1C=Nc1ccccc1 (stereo not given),i,i,?,92,30,i
O=C(Nc1ccc(C(=O)OCc2cc(=O)n3c4c(sc3n2)CCCC4)cc1)c1ccccc1,nt,i,nt,nt,nt,nt
O=C(O)C1CC=CCC1C(=O)Nc1ccccc1 (stereo not given),i,i,i,i,i,i
Cc1ccc(-c2csc(-c3ccncc3)n2)cc1,i,i,i,96,26,i
Cc1ccc(-n2ncc(C(=O)NCCc3ccccc3)c2C2CCN(C(=O)OC(C)(C)C)CC2)c(C)c1,nt,i,nt,nt,nt,nt
CCN1CCN(S(=O)(=O)c2ccc(C(=O)Nc3sc4c(c3C(N)=O)CCN(CC)C4)cc2)CC1,i,i,i,i,i,nt
O=[N+]([O-])c1cccc(-c2noc(COc3ccccc3)n2)c1,i,i,i,i,27,i
O=C(NN=Cc1ccc([N+](=O)[O-])cc1)c1ccncc1,nt,i,i,nt,nt,nt
COc1ccc(CCNC(=O)CCc2c(C)c3ccc(O)c(C)c3oc2=O)cc1,nt,i,nt,nt,nt,nt
CCc1c(C(=O)NNC(=S)NC2CCCCC2)csc1C,i,i,i,i,i,i
CCOC(=O)CCn1nc(-c2ccccc2)cc1N,i,i,i,39.1,35.4,i
COc1ccc(CCC(=O)NCCOc2ccc(Cl)cc2)cc1,i,i,i,i,32,i
CCCCc1nn2c(=O)cc(COC(=O)c3ccccc3NC(=O)C3CCCCC3)nc2s1,nt,i,nt,nt,nt,nt
CC(=O)N1CC(O)CC1C(=O)O (stereo not given),nt,i,nt,nt,nt,nt
CSc1nc(O)c(/C=C2\C=Nc3ccccc32)[nH]1,i,i,i,140.2,62.3,i
CCOC(=O)Cc1csc(Nc2ccc(Cl)cc2)n1,i,i,i,11.0,48.1,i
C/C(CC(C)C)=N\NC(=O)Nc1ccccc1,i,i,i,42.4,41.8,i
COc1ccccc1C(=O)n1nc(-c2ccccc2)nc1NCc1ccc(Cl)cc1,nt,i,nt,nt,nt,nt
Cc1cc(C(=O)NCCc2ccc(Cl)cc2)c2c(C)nn(-c3ccccc3)c2n1,nt,i,nt,nt,nt,nt
SMILES,LmPK inhibitor,TbPYK inhibitor,RE007 growth inh,Shiga toxin inh,CHX counter,FBPA Giardia inh
C=CCOc1ccc(CNc2nccs2)cc1,i,i,i,55,22,i
CN(Cc1nc(C(c2ccccc2)c2ccccc2)no1)CC1COCCO1 (stereo not given),14µM,i,i,i,15,i
COc1ccc(NC(=O)CN2C(=O)CC(c3ccc(C)c(C)c3)=Nc3ccccc32)cc1OC,nt,i,nt,nt,nt,nt
O=C(Nc1ccccc1)N(C1=NCCCCS1)c1ccccc1,i,i,i,i,24,i
CNc1nn(-c2cccc(Cl)c2)nc1N,i,i,?,89.5,46.9,i
CCCCc1nc(N2CCN(C(=O)c3ccco3)CC2)c(C#N)c2c1CCCC2,i,i,i,63,21,nt
COc1ccc(C2(C(=O)c3ccccc3)C(=O)c3ccccc3C2=O)cc1,?,i,i,i,14,i
COc1ccc(-c2ccc(-c3noc(C)n3)c(OC)n2)cc1,i,i,i,i,23,i
COc1cccc(C(=O)O/N=C(\N)CS(=O)(=O)c2ccccc2)c1,i,i,i,62.9,56.3,nt
Cc1cc(=O)[nH]c2nnc(SCc3ccc(Cl)c(Cl)c3)n12,nt,i,nt,nt,nt,nt
O=C1CCC/C1=C\Nc1ccc(Cl)c([N+](=O)[O-])c1,i,i,i,i,i,i
COc1ccccc1NS(=O)(=O)c1cccc(NC(=O)c2ccc3ccccc3n2)c1,i,i,i,i,17.2,i
O=C(CNC(=O)c1ccccc1F)OCc1nc2ccccc2s1,i,i,i,67,i,i
CC(C)Cn1c(SCc2nc3ccccc3c(=O)[nH]2)nc2ccccc2c1=O,i,i,i,i,i,i
O=C(Nc1cc(C(F)(F)F)ccc1N1CCOCC1)c1ccc2ccccc2n1,i,i,i,i,23.4,i
CC(C)(C)OC(=O)N1CCC(N2CCN(Cc3ccccc3)C(=O)C2=O)CC1,nt,i,nt,nt,nt,nt
COC(=O)C1(Cc2ccccc2)C2c3cc(C(=O)N4CCCC4)n(Cc4ccc(OC(F)(F)F)cc4)c3CC2CN1C(=O)c1ccccc1 (stereo not given),nt,nt,nt,nt,nt,i
O=C(Nc1ccccc1C(=O)O)c1cccc(NC(=O)c2ccc(Br)o2)c1,i,i,i,i,i,i
COc1cccc(C(=O)Nc2ccc(NC(=O)C3CCCCC3)nc2)c1,i,i,i,i,i,i
O=C(CCc1nnc(-c2ccccc2)o1)NCC1CCN(C2CCCC2)CC1,i,i,i,i,i,i
O=C(c1cc2ccccc2oc1=O)N(Cc1ccccc1)CC1CCCO1 (stereo not given),i,i,i,i,i,i
Cc1sc(NC(=O)CN2CCCC2)nc1-c1ccc2c(c1)CCN2C(=O)c1cccc(F)c1,i,i,i,i,i,i

# Screening data deposited in PubChem by National Center for Advancing Translational Sciences (NCATS).
